# Whole data set: some 33,000 sequences, median “E-score (dimensionless, -0.5 to 0.5)” near -0.058, cut for the highest 2% near 0.35. Shown is part of a subset that was picked to be rich in the highest values.
# System: MvaT
# Assay: PBM 8-mer E-score (mean of HK and ME arrays) (E-score (dimensionless, -0.5 to 0.5)); higher = stronger relative binding preference
# Outline: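 Full-length P. aeruginosa MvaT carrying an N-terminal glutathione S-transferase tag was tested by protein binding microarray following a previously described protocol. Two universal double-stranded 60-mer arrays, ME and HK, were used, each with a constant 25-mer primer region and a variable 35-mer region covering all 8-mers. The rank-based E-score is the mean of the two arrays, parsed with a custom script. Its range runs from -0.5 to 0.5 for each 8-mer.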
row,Sequence,PBM 8-mer E-score
1,TAGATATA,0.368
2,AAACTTAA,0.326
3,CATAATAG,0.318
4,ACTACGCG,-0.0273
5,TACGACAA,0.131
6,GATTTTAA,0.248
7,CGGGAGAG,-0.265
8,AATTAAGC,0.328
9,AATGTAAT,0.365
10,ATTCATTA,0.219
11,ACTAAAAC,0.289
12,TGAAATAA,0.314
13,TATTCTGA,0.132
14,AGATATAG,0.208
15,GTTGGCCA,-0.0756
16,ATATTTTA,0.43
17,AACTTTAC,0.275
18,ATCGTCAC,-0.196
19,ACATATCG,0.243
20,AAGATAAG,0.148
21,GCTATATA,0.402
22,GGTCGTTA,-0.0413
23,ACTAAAAA,0.193
24,GAATAAGA,0.201
25,CACGCTCG,-0.168

row,Sequence,PBM 8-mer E-score
1,ACAGGTTG,-0.21
2,TAAACTTA,0.352
3,ATATAGAG,0.351
4,CCCTCACA,-0.151
5,GCATTTTA,0.177
6,CAAAACAC,0.0954
7,AAATATTT,0.463
8,AAATGTAC,0.14
9,ATTGAAAG,0.195
10,CTAATAGA,0.184
11,TCCCAACA,0.111
12,ATAATGTC,0.337
13,CTACCTAC,-0.00994
14,CCCTAAGA,-0.184
15,AAATGACT,0.114
16,GAATAAGC,0.194
17,AAAAGTTG,0.221
18,AATTTAAG,0.271
19,GTATATTA,0.438
20,AATCTCGA,0.179
21,CCTACGAG,-0.148
22,AATTAACT,0.354
23,AGCCCGGA,-0.201
24,CGAAATAC,0.0434
25,AATATGTC,0.233

row,Sequence,PBM 8-mer E-score
1,ACGGCAAC,-0.107
2,AAGTATTA,0.388
3,GCGTATTA,0.193
4,AAATTAGA,0.191
5,AGTGCCGA,-0.0895
6,CGAATATA,0.355
7,CTAACTAA,0.286
8,ACTTTATA,0.39
9,CAGACGGA,-0.156
10,CCTTACCG,-0.129
11,ATATAAAC,0.433
12,AATATAGC,0.343
13,AAGTTCAA,0.398
14,GCAGCTAA,0.0363
15,TATTTTCA,0.277
16,AACCGACG,-0.000494
17,GAAATGAA,0.17
18,AATAGTAG,0.294
19,CGTTAGCA,-0.0988
20,AATACACA,0.151
21,AAACTAAA,0.357
22,AAATACTG,0.244
23,GTAAAAAA,0.137
24,GAGTTCAA,0.174
25,AGTGTTTC,0.161

row,Sequence,PBM 8-mer E-score
1,GTATTAGA,0.267
2,CTGTTATC,0.0487
3,AGATTAAA,0.178
4,AATAACCG,0.367
5,CAGTTCAC,-0.0234
6,ACTTATCA,0.196
7,AGACAGGA,-0.156
8,AATAAATG,0.33
9,CAATATAC,0.386
10,CTCTATCC,-0.0794
11,AGATAATA,0.366
12,ATCTATAG,0.146
13,GGGAACAC,-0.198
14,CACTGCTC,-0.18
15,AGGTTCCG,-0.212
16,TGATACAA,0.145
17,GTTTTATA,0.243
18,ACTATTTA,0.345
19,ACCTGCAC,-0.11
20,ATAAGTAA,0.371
21,ACGCAGTG,-0.257
22,ATTGCGCA,0.111
23,AGTAGGTG,-0.0642
24,CAGAAAGA,0.0379
25,AGTTATAA,0.43

row,Sequence,PBM 8-mer E-score
1,ATCGGTAA,-3.6e-06
2,AGGGATGC,-0.182
3,ATAAATCA,0.295
4,CATTATCA,0.169
5,CACATAAA,0.179
6,GTGTGGGA,0.0582
7,ACGTATGA,-0.1
8,CAGACAAA,0.0494
9,AATATAGA,0.365
10,AATAACAC,0.331
11,AGTAGGAT,-0.047
12,AAAAAATA,0.331
13,AATTTATA,0.46
14,GATTTAGC,0.024
15,GATATAAA,0.344
16,ATTATACC,0.337
17,GGACACGA,-0.163
18,AATATTGG,0.278
19,CTATTTCA,0.00869
20,CTTAAATC,0.0452
21,GTACATGA,0.066
22,AGTATTTC,0.207
23,CTCATAAC,-0.0784
24,AGACTTGG,-0.179
25,ATTGCACG,0.182

row,Sequence,PBM 8-mer E-score
1,ACACCATA,0.0603
2,ATGTCAGC,-0.039
3,CACCTAAG,-0.143
4,CGAAATGC,-0.0574
5,AATATCTC,0.253
6,CTAGGCCA,-0.211
7,ACAAGTTA,0.338
8,AAATAGTG,0.136
9,GAGTTTAA,0.235
10,ACAAATAA,0.38
11,AGCACAGG,-0.197
12,ATTCCTCA,0.129
13,CCGCGCCC,-0.155
14,ACATATAA,0.446
15,ACCTACGA,-0.0935
16,ACACGAGT,-0.0299
17,GAGTTATC,0.0914
18,CCTAATTA,0.358
19,ACGTAATA,0.29
20,GCGTCAGA,-0.131
21,CTAATAAA,0.349
22,CTACTAAG,-0.00927
23,CGTCCCCC,-0.209
24,AGTACCGC,-0.108
25,ATACATAA,0.336

row,Sequence,PBM 8-mer E-score
1,AGGACGTA,-0.138
2,CAAGCGTG,-0.266
3,AACGGGCA,-0.142
4,TACGATCA,0.0229
5,CAGCTCGG,-0.199
6,GTATACTA,0.373
7,AGATATTG,0.191
8,ACTAATTC,0.227
9,CTCTAAAA,0.0251
10,AATAAGTC,0.298
11,TAATAAGA,0.375
12,GATAGGAA,-0.0142
13,CTCTATTC,-0.0516
14,ACTTATAA,0.419
15,GCTTATAA,0.418
16,ACATTTCA,0.153
17,CATTAGAA,-0.0258
18,AAGATATA,0.419
19,ACTTATAG,0.251
20,CACATTAA,0.305
21,GAGCTGAC,-0.316
22,CTCTTATA,0.289
23,CTTTAATC,0.141
24,AAAAATCA,0.0153
25,AGTTATCA,0.242

row,Sequence,PBM 8-mer E-score
1,TAACATAA,0.303
2,CGTCCTCA,-0.231
3,AATAAATC,0.319
4,ATGTCAAC,0.0323
5,TAATAACA,0.379
6,ATTTACTG,0.247
7,CGTATTAC,0.17
8,CAATTATG,0.329
9,GATAAATC,0.137
10,ACTAATGA,0.138
11,CATGGAGC,-0.21
12,AGTTATGA,0.319
13,ATTAAAAA,0.321
14,CTGATACA,0.0751
15,AAATATAG,0.332
16,AAAACAAT,0.349
17,CAATGAGA,-0.0714
18,CAAATTAA,0.286
19,AGTCATCG,-0.269
20,CTATTGTC,0.12
21,GAAGTTGA,0.0448
22,ATAAGTGC,0.178
23,ACATATTC,0.281
24,GCAACGAC,-0.141
25,CAAGTAGA,0.141

row,Sequence,PBM 8-mer E-score
1,AAATCAGC,0.0494
2,CAGGGTTC,-0.251
3,AGAATTAA,0.301
4,AGAATTAT,0.315
5,TTATTGAA,0.279
6,AAGTTCCA,0.2
7,CCGTGCCC,-0.184
8,CTAATTTA,0.389
9,GCTTAAAC,0.121
10,AATGTTAC,0.186
11,TGACTGCA,-0.107
12,GATTTAAA,0.395
13,CTAATGCA,-0.0396
14,AGACTAAC,0.00982
15,AACATTAA,0.397
16,AAGTTTAA,0.357
17,ATCTCATA,-0.00882
18,GCCCGCGC,-0.262
19,CATTAAAA,0.201
20,CAATAAAA,0.286
21,GAAAAATA,0.317
22,ATAAGTAG,0.341
23,ACGTTGAT,0.0529
24,ATTAAAAG,0.393
25,CCTATATA,0.35

row,Sequence,PBM 8-mer E-score
1,CTGTTAAA,0.175
2,CTTAATTA,0.454
3,AAAACTTC,0.149
4,ACTTTAAC,0.326
5,CGTGAAGC,-0.218
6,AGATTGAC,-0.15
7,ATATTGTC,0.346
8,CTAAATAC,0.232
9,TGCTTTAA,0.094
10,CTATATCA,0.16
11,AATTAACG,0.28
12,AAGCTCTA,-0.217
13,AGGTATGA,0.12
14,ATGTTAAA,0.329
15,AGTTAAGG,0.135
16,ATAATAAA,0.451
17,CTAAGTTA,0.352
18,GCAAAATA,0.198
19,ATAAAGAT,0.333
20,GGCACCCA,-0.148
21,AAAATACG,0.184
22,TAGTTACA,0.247
23,GAACTAAA,0.338
24,CACGCCAG,-0.233
25,CAAAGTAG,0.0209

row,Sequence,PBM 8-mer E-score
1,ACAGCATA,0.147
2,ATAATATC,0.437
3,AATGTTAG,0.209
4,GCTCTCGA,-0.0844
5,AAGAATAC,0.118
6,GCTATTAC,0.121
7,AACATTTG,0.103
8,CTACATGC,-0.081
9,TATCAATA,0.365
10,GACTTTAA,0.262
11,AAATACAA,0.33
12,ACAGTGCA,-0.0545
13,CTAACTGA,0.0161
14,GACCAACC,-0.0441
15,GCTAGAGA,-0.188
16,AGACCATA,0.00218
17,ACTAATTA,0.45
18,ACAACTTA,0.357
19,ACCCTTCC,-0.184
20,CAATAACA,0.283
21,TATCGAAA,0.144
22,TCTGAGAA,-0.0369
23,ATAATACG,0.354
24,GCCACGCA,-0.169
25,CACATATA,0.405

row,Sequence,PBM 8-mer E-score
1,GTAAGTTA,0.396
2,GCGTTATA,0.252
3,AACTTTCA,0.351
4,ATAAATTG,0.369
5,CCTACCAG,-0.279
6,AATTCTGG,0.076
7,GGCGTGTA,-0.134
8,AACTTATC,0.351
9,ACATATAG,0.264
10,AGTATTAA,0.328
11,GACGACGA,0.0375
12,TGTATTAA,0.39
13,GAAAGGGC,-0.199
14,CGTTAACA,0.114
15,AATTAGTA,0.384
16,CGTAATCA,0.0215
17,ACGATTAT,0.245
18,TAAGTATA,0.282
19,AATTAATA,0.449
20,TCCGTCAA,-0.111
21,TAGTTATA,0.402
22,CTATTTAA,0.274
23,AACATAAC,0.245
24,ATAATTGA,0.338
25,ATTATTTC,0.352

row,Sequence,PBM 8-mer E-score
1,CTATAGTA,0.223
2,CACAAATA,0.338
3,GTAATTTA,0.388
4,TATCTGAA,0.238
5,ACATTAAG,0.265
6,ATCTGCTA,0.109
7,AATATTCC,0.375
8,GTTAAAGA,0.11
9,CCGCACGA,-0.13
10,AGTAATAC,0.297
11,CTATATTC,0.204
12,CGATATAA,0.395
13,GTAAGCGA,0.0773
14,CGTATAAG,0.147
15,CGTAGGTA,-0.029
16,ACTCATCA,0.0732
17,AACAAGTA,0.343
18,GAGAGTAC,-0.0129
19,AAGTTAGA,0.302
20,CGGCTTGA,-0.132
21,CATATTCG,0.173
22,CCTTAATA,0.298
23,GCATTATA,0.309
24,GCCAGAAC,-0.0482
25,AACCACTG,-0.0219

row,Sequence,PBM 8-mer E-score
1,TAAAGTAA,0.365
2,TATTAACA,0.437
3,TGTTTAAA,0.387
4,ATTATACA,0.388
5,GTATATCA,0.237
6,ATAATTAT,0.467
7,AGTTATGC,0.246
8,GGGATATA,0.218
9,AATATAGG,0.288
10,ACACCGGC,-0.133
11,ACAATTAG,0.315
12,TTATACAA,0.359
13,GTCTTCGA,-0.0711
14,AGTCAGCA,-0.0242
15,CGCCCATC,-0.117
16,GTAGGCAA,-0.171
17,TACTTATA,0.389
18,GAGGCACC,-0.229
19,CGGAAAAG,0.00958
20,GTGAGCTA,-0.209
21,CATGTATA,0.264
22,CATTATAG,0.277
23,CAGGGTCG,-0.317
24,GGTATTAA,0.34
